Test results as given in PubChem BioAssay (NCI).
This is part of a sample that, as a whole, favours compounds with a hit. Of some 83,000 tested, about 20% had one in any assay.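 The endpoint reported here, percent growth, reads 100 for growth as untreated, 0 for no net growth and -100 for all cells dead.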 A number with no mark means an inactive call. Calls of active or inactive are those of the source. How the source made its calls: active means growth percent below 10; inactive means the rest.

Each molecule was assayed on CCRF-CEM leukemia (assay: NCI-60 one-dose screen, 48 h (100 = growth as untreated, 0 = no growth, -100 = all killed)). Conditions: 10 µM unless noted.
For O=C1Nc2ccccc2/C1=C\c1cccc(/C=C2/C(=O)Nc3ccccc32)n1, the growth was -51.9% (active). COc1ccc(/C=N/NC(=O)c2cccc3cc[nH]c23)cc1O was tested, and the growth was 0.582% (active). Cn1c2c(Cl)c(Cl)ccc2c2cc(N)[nH]c(=O)c21 gave a growth of 81.3%. In the case of COc1ccc(-c2cnnc3c(-c4cccc(C(F)(F)F)c4)cnn23)cc1, the growth is reported as 61.2%. In the case of O=C1Nc2c(ccc(Cl)c2Cl)/C1=C/c1ccc([N+](=O)[O-])cc1, the growth is reported as 2.94% (active). Work on COc1ccc(-c2nc(SCC(C)C)nc(N/N=C(/C)c3ccc(OC)c(OC)c3)c2C#N)cc1 yielded a growth of 70.3%. Work on NS(=O)(=O)c1cccc(NC(=O)C(=O)C2C(=O)Nc3ccccc32)c1 (configuration not stated) yielded a growth of 69.7%. With O=S(=O)(c1cccc(NC2=Nc3cccc4cccc2c34)c1)N1CCCC1 the growth was 41.7%. O=C1Nc2c(ccc(Cl)c2Cl)/C1=C/c1ccccn1 showed a growth of 23.2%. CCN(CCNc1cc(OC)cc2cccnc12)CCc1ccccc1 gave a growth of 73.7%. Molecule COc1cc2nc(-c3ccc(C#N)cc3)[nH]c(=O)c2cc1OC has a growth of 188%. In the case of CCCOc1nc(SCCC)nc2c1cnn2-c1ccccc1, the growth is reported as 92.9%. Molecule O=S(=O)(c1ccccc1)N1CCCc2ccccc21 has a growth of 92.4%. In the case of O=C(Nc1ccc(Cl)cc1)Nc1ccc(Cl)c(Cl)c1, the growth is reported as 6.06% (active). COc1cc(NCC(O)CN(CC(C)C)C2CCCC2)c2ncccc2c1 (configuration not stated) showed a growth of 114%. In the case of COc1cccc2c1C(=O)c1c(O)c3c(c(O)c1C2=O)C[C@@](O)(C(=O)CO)C[C@@H]3O[C@H]1C[C@H](N)[C@@H](O)[C@H](C)O1, the growth is reported as -20.5% (active). Clc1ccc(N2N=C(c3cccc(Nc4ccncc4)c3)CC2c2ccccc2)cc1 (configuration not stated) showed a growth of 96.3%. Molecule COc1ccc(Cn2nc(-c3cc(OC)c(OC)c(OC)c3)c3c2CCc2cnoc2-3)cc1OC has a growth of 55.6%. COc1cc2nnn3c4ncccc4c(N=O)c3c2cc1OC was tested, and the growth was -13.4% (active). With C(=N\Nc1ncc(-c2cc3cc4c(cc3o2)OCO4)s1)/c1c[nH]c2ccccc12 the growth was 2.87% (active). COc1ccc(-c2nn(Cc3ccccc3)c3c2-c2oncc2CC3)cc1OC gave a growth of 98.3%. For CCc1nc(C)cn1C(=O)OCc1nc2nc(Cl)nc(N3CCOCC3)c2[nH]1, the growth was -5.27% (active). O=C(Nc1ccccc1)Oc1ccccc1-c1ccccc1 gave a growth of 95.8%. With COc1ccc(C(O)c2cc3c(N)c(C(=O)Nc4ccccc4)sc3nc2C)cc1 (configuration not stated) the growth was 4.7% (active). For CCC(C)N(CCNc1cc(OC)cc2cccnc12)CCC(C)C (configuration not stated), the growth was 109%.

Each molecule was assayed on MOLT-4 leukemia in the same assay as above. Conditions: 10 µM unless noted.
O=C1Nc2ccccc2/C1=C\c1cccc(/C=C2/C(=O)Nc3ccccc32)n1 was tested, and the growth was -30% (active). In the case of COc1ccc(/C=N/NC(=O)c2cccc3cc[nH]c23)cc1O, the growth is reported as 38.2%. CCN1C(=O)N(CC)C2C1NN=c1s/c(=C3\C(=O)Nc4ccccc43)c(=O)n12 (configuration not stated) showed a growth of 46.1%. With CC(C)(O)C1CCCN1C(=O)c1ccccc1I (configuration not stated) the growth was -67.6% (active). With O=C1NC(=S)NC(=O)C1=Cc1cccc(C=C2C(=O)NC(=S)NC2=O)c1 the growth was 102%. Work on COc1ccc(-c2cnnc3c(-c4cccc(C(F)(F)F)c4)cnn23)cc1 yielded a growth of 89.2%. For O=C1Nc2c(ccc(Cl)c2Cl)/C1=C/c1ccc([N+](=O)[O-])cc1, the growth was 96.3%. With COc1ccc(-c2nc(SCC(C)C)nc(N/N=C(/C)c3ccc(OC)c(OC)c3)c2C#N)cc1 the growth was 55.3%. Work on NS(=O)(=O)c1cccc(NC(=O)C(=O)C2C(=O)Nc3ccccc32)c1 (configuration not stated) yielded a growth of 100%. O=S(=O)(c1cccc(NC2=Nc3cccc4cccc2c34)c1)N1CCCC1 showed a growth of 57%. Work on CCOC(=O)c1c(SC)nn(-c2cc(=O)[nH]c3ccc(Br)cc23)c1N yielded a growth of 111%. With CC(=O)c1c[nH]c2ccc(-c3ccnc(Nc4ccc(NC(=O)C5CCCC5)c(CN5CCOCC5)c4)n3)cc12 the growth was -16.2% (active). For COc1ccc(/C=C(/c2ccccc2)[N+](=O)[O-])cc1, the growth was -15.5% (active). CCCOc1nc(SCCC)nc2c1cnn2-c1ccccc1 was tested, and the growth was 141%. For O=S(=O)(c1ccccc1)N1CCCc2ccccc21, the growth was 94.6%. In the case of O=C(Nc1ccc(Cl)cc1)Nc1ccc(Cl)c(Cl)c1, the growth is reported as 6.56% (active). Work on COc1ccc(Nn2c(SCC(=O)Nc3nc(-c4ccc(Cl)cc4)cs3)nc(C)c2C)cc1 yielded a growth of 36.1%. In the case of COc1cccc2c1C(=O)c1c(O)c3c(c(O)c1C2=O)C[C@@](O)(C(=O)CO)C[C@@H]3O[C@H]1C[C@H](N)[C@@H](O)[C@H](C)O1, the growth is reported as -0.0958% (active). Clc1ccc(N2N=C(c3cccc(Nc4ccncc4)c3)CC2c2ccc3c(c2)OCO3)cc1 (configuration not stated) was tested, and the growth was 2.58% (active). With O=C(N/N=C/c1ccncc1)c1ccccc1Nc1cccc(C(F)(F)F)c1 the growth was 72.2%. In the case of COc1ccc(Cc2nc3cc(OC)c(OC)cc3c(=O)[nH]2)cc1, the growth is reported as 80.7%. Molecule COc1ccc(-c2c[nH]c(C(=O)O)c2-c2cc(OC)c3c(c2OC)OCO3)cc1 has a growth of 102%. Clc1ccc(N2N=C(c3cccc(Nc4ccncc4)c3)CC2c2ccccc2)cc1 (configuration not stated) showed a growth of 89.4%. In the case of COc1ccc(Cn2nc(-c3cc(OC)c(OC)c(OC)c3)c3c2CCc2cnoc2-3)cc1OC, the growth is reported as 36.2%. For COc1cc2nnn3c4ncccc4c(N=O)c3c2cc1OC, the growth was -14.9% (active). For Clc1nc(Cl)c2ncn(CC3(Cn4cnc5c(Cl)nc(Cl)nc54)COC3)c2n1, the growth was -66.8% (active). In the case of C(=N\Nc1ncc(-c2cc3cc4c(cc3o2)OCO4)s1)/c1c[nH]c2ccccc12, the growth is reported as -23.8% (active). COc1ccc(-c2nn(Cc3ccccc3)c3c2-c2oncc2CC3)cc1OC gave a growth of 67.2%. In the case of COc1cc(/C=C/C(=O)c2c(C)oc3nc[nH]c(=O)c23)ccc1O, the growth is reported as 104%. CCc1nc(C)cn1C(=O)OCc1nc2nc(Cl)nc(N3CCOCC3)c2[nH]1 was tested, and the growth was 6.91% (active). Molecule COc1ccc(C(O)c2cc3c(N)c(C(=O)Nc4ccccc4)sc3nc2C)cc1 (configuration not stated) has a growth of 11.4%. With CCC(C)N(CCNc1cc(OC)cc2cccnc12)CCC(C)C (configuration not stated) the growth was 83.9%.
